Out of some 100,000 compounds screened, about 770 (0.77%) were called active. Cut-off read from the data, not from the text of the source: active = inhibition above about 50%; inactive = the rest. Shown is part of a subset that was picked to be rich in actives.
The compounds below were run against Gag-Pol polyprotein (Human immunodeficiency virus type 1 group M subtype B (isolate HXB2)) (UniProt P04585) (assay: RNase H inhibition, HIV 1 Gag Pol polyprotein, FRET biochemical assay, screening (AID 372)). Details: HIV-1 RT RNase H, FRET RNA/DNA substrate fluorescence; at 10 µM; active compounds read high.
`COc1cc(C=Nc2cccc(Cl)c2C)ccc1OC(C)=O` was tested, and the inhibition was 11% (inactive). `COc1ccc(N2C(=O)/C(=C/c3ccc(O)c(OC)c3)SC2=S)cc1` was tested, and the inhibition was 26% (inactive). For `COc1ccc(N2C(=O)/C(=C\c3ccc(OC)c(O)c3)SC2=S)cc1`, the inhibition was 4% (inactive). For `O=C(COc1ccc(Cl)cc1Cl)Nc1ccc(O)c(-c2nc3ccccc3s2)c1`, the inhibition was 61% (active). With `Clc1ccc(-c2nnc3ccc(N4CCOCC4)nn23)cc1` the inhibition was 9% (inactive). `O=C1C(=Cc2ccc(I)o2)C(=O)c2ccccc21` was tested, and the inhibition was 9% (inactive). With `Cc1ccccc1-c1nc2cc(NC(=O)c3ccc(C)c([N+](=O)[O-])c3)ccc2o1` the inhibition was 41% (inactive). For `COc1ccc(C(=O)NC(=S)Nc2ccc(Cl)cn2)cc1Br`, the inhibition was 23% (inactive). With `Cc1ccc(C(=O)c2cccc(C(=O)c3ccc(C)cc3)c2)cc1` the inhibition was 7% (inactive). `CC1=NN(c2ccc(S(N)(=O)=O)cc2)C(=O)/C1=C\c1ccc(-c2ccc(Cl)c(C(=O)O)c2)o1` was tested, and the inhibition was 6% (inactive). In the case of `N#C/C(=C\Nc1ccccc1Cl)c1nc(-c2ccc(Br)cc2)cs1`, the inhibition is reported as 2% (inactive). With `O=C(Cn1cc(/C=C2/C(=O)NC(=S)N(c3ccccc3)C2=O)c2ccccc21)Nc1ccccc1` the inhibition was 53% (active). In the case of `Cc1cc2c(cc1C)CN(c1cccc(C(=O)N/N=C/c3ccc(N(C)C)cc3)c1)C2`, the inhibition is reported as 47% (inactive). In the case of `Cc1ccc2nc(-c3ccc(Cl)cc3)cn2c1`, the inhibition is reported as 5% (inactive). For `Cc1ccc([N+](=O)[O-])cc1-c1[nH]c(-c2ccc(C#N)cc2)nc1-c1ccccc1`, the inhibition was 57% (active). With `O=C(O)CCCCCN1C(=O)C(=O)/C(=C(/O)c2ccc(Cl)cc2)C1c1ccccc1` (centres undefined) the inhibition was 13% (inactive). With `O=C1NC(=O)N(Cc2ccco2)C(=O)/C1=C\C=C\c1ccccc1` the inhibition was 52% (active). `CCOC(=O)c1c(NC(=S)Nc2ccccc2)sc2c1CCCCC2` was tested, and the inhibition was 28% (inactive). With `O=C(N/N=C/c1cccc(Cl)c1Cl)c1ccc(O)cc1` the inhibition was 0% (inactive). For `O=[N+]([O-])c1ccc(C=Nc2ccc(F)cc2)s1`, the inhibition was 21% (inactive). With `CC(=O)N(c1ccccc1)C1CC(C)Nc2ccccc21` (centres undefined) the inhibition was 1% (inactive). With `Nc1ccc(-c2ccc(N3C(=O)c4cccc5c(C(=O)c6ccccc6)ccc(c45)C3=O)cc2)cc1` the inhibition was 51% (active). In the case of `Fc1cccc(-c2n[nH]c(=S)n2-c2ccccc2)c1`, the inhibition is reported as 5% (inactive). With `CCc1nnc(NC(=O)CCCOc2ccc(Cl)cc2C)s1` the inhibition was 12% (inactive). In the case of `O=C1NC(=O)N(c2ccc3c(c2)OCO3)C(=O)/C1=C/c1ccc(Sc2ccccc2)o1`, the inhibition is reported as 0% (inactive). In the case of `Cc1cc2nc(-c3ccc(NC(=O)c4ccc(-c5ccccc5[N+](=O)[O-])o4)cc3)oc2cc1C`, the inhibition is reported as 52% (active). `CCOc1ccc(NC(=O)CC2S/C(=N\N=C(/C)c3ccc(F)cc3)NC2=O)cc1` (centres undefined) was tested, and the inhibition was 6% (inactive). With `O=[N+]([O-])c1ccc(/C=C/C=N/Nc2nc(N3CCOCC3)nc(N3CCOCC3)n2)cc1` the inhibition was 2% (inactive). `Cc1ccccc1/C=C(/C#N)c1ccc([N+](=O)[O-])cc1` was tested, and the inhibition was 42% (inactive). `Cc1ccc(/C=C/C(=O)Nc2ncc(Cc3cc(Cl)ccc3Cl)s2)cc1` was tested, and the inhibition was 24% (inactive). In the case of `CC1=NN(c2nc(-c3ccc(Cl)cc3)cs2)C(=O)/C1=C\c1ccc2c(c1)OCO2`, the inhibition is reported as 57% (active). With `Cc1cc2nn(-c3ccc(Cl)cc3)nc2cc1NC(=O)c1cc(Cl)ccc1Cl` the inhibition was 52% (active). For `CCCCOc1ccc(NC(=O)/C=C/c2ccc(OC)c(OC)c2)cc1`, the inhibition was 3% (inactive). For `O=C1N=c2ccc(Br)cc2=C1c1sc(=O)n(-c2cccc(Cl)c2)c1S`, the inhibition was 50% (active). For `O=C(Nc1ccc2c(c1)C(=O)c1ccccc1C2=O)c1cccc(F)c1`, the inhibition was 49% (inactive). With `CCCC1CCC(c2ccc(OCC)cc2)=CC1=O` (centres undefined) the inhibition was 8% (inactive). `COc1ccc2ccccc2c1/C=C1/SC(NC(C)=O)=NC1=O` was tested, and the inhibition was 52% (active). For `O=C1C(Cl)=CC(=NS(=O)(=O)c2ccc(Cl)cc2)C=C1Cl`, the inhibition was 28% (inactive). For `CCN1C(=O)NC(c2ccc(Br)cc2)C(C(=O)OCCOC)=C1C` (centres undefined), the inhibition was 0% (inactive). `Cc1ccc2oc(-c3ccc(NC(=O)/C=C\c4ccccc4)cc3)nc2c1` was tested, and the inhibition was 52% (active). In the case of `COc1ccc(OC)c(S(=O)(=O)n2nnc3ccccc32)c1`, the inhibition is reported as 3% (inactive). In the case of `Cc1nn(-c2ccccc2)c2c1C(c1ccc(O)cc1)C(C#N)=C(N)O2` (centres undefined), the inhibition is reported as 3% (inactive). `CCCC(=O)Nc1cc(-c2nc3cc(Cl)ccc3o2)ccc1C` was tested, and the inhibition was 12% (inactive). `CC(C)c1ccc(/C=C/C(=O)NC(=S)Nc2ccc(S(=O)(=O)N=C(N)N)cc2)cc1` was tested, and the inhibition was 41% (inactive). For `Cc1ccc(-c2nc3cc(NC(=O)/C=C/c4ccco4)ccc3o2)cc1`, the inhibition was 12% (inactive). With `COc1ccccc1N1CCN(C(=O)c2ccc(CN(c3cc(Cl)ccc3C)S(=O)(=O)c3ccccc3)cc2)CC1` the inhibition was 1% (inactive). In the case of `COc1cc(C=O)ccc1OCCCCOc1c(C)cc(C)cc1Br`, the inhibition is reported as 31% (inactive). In the case of `CCc1ccc(N2C(=O)/C(=C/c3ccc(-c4ccc(F)cc4)o3)C(=O)NC2=S)cc1`, the inhibition is reported as 26% (inactive). With `Cc1ccc2oc(-c3cccc(NC(=O)c4ccc(-c5ccc([N+](=O)[O-])cc5)o4)c3C)nc2c1` the inhibition was 20% (inactive). `COc1ccc(OCCOc2cccc(/C=C3\SC(=S)NC3=O)c2)cc1` was tested, and the inhibition was 18% (inactive). `Ic1cccc(-c2nc(-c3ccncc3)no2)c1` was tested, and the inhibition was 59% (active). For `c1ccc(-c2onc3ccc(Oc4ccc5noc(-c6ccccc6)c5c4)cc23)cc1`, the inhibition was 19% (inactive). For `COc1cc([N+](=O)[O-])ccc1NC(=S)NC(=O)/C=C/c1ccccc1`, the inhibition was 12% (inactive). For `COc1cccc(NC(=O)Nc2nnc(-c3ccccc3F)s2)c1`, the inhibition was 53% (active). `CCOC(=O)c1c(C)oc2c1C(=O)C(=O)C(Br)=C2` was tested, and the inhibition was 2% (inactive). With `C/C(=N\N1CCN(Cc2cccc3ccccc23)CC1)c1cccs1` the inhibition was 19% (inactive). In the case of `Cc1ccc(OCCOc2cccc(/C=C3/SC(=S)NC3=O)c2)cc1`, the inhibition is reported as 56% (active). In the case of `O=C(NCCOc1cccc2ccccc12)Nc1cc(F)c(F)cc1Cl`, the inhibition is reported as 0% (inactive). `O=C(Nc1ccc(F)c(Cl)c1)c1ccncc1` was tested, and the inhibition was 7% (inactive). For `CCOC(=O)C1=C(C)N=c2s/c(=C\c3ccc(OCc4cccc5ccccc45)c(OCC)c3)c(=O)n2C1c1ccc(OC)c(OC)c1` (centres undefined), the inhibition was 0% (inactive). In the case of `COc1ccc(/C=C\C(=O)Nc2ccc3oc(-c4cccnc4)nc3c2)cc1`, the inhibition is reported as 7% (inactive). `O=C1NC(=O)N(Cc2ccco2)C(=O)/C1=C\c1ccc(-c2ccc(C(=O)O)cc2)o1` was tested, and the inhibition was 35% (inactive). In the case of `COc1ccc(Cl)cc1C(=O)Nc1cccc(-c2nc3ncccc3o2)c1C`, the inhibition is reported as 3% (inactive). `COc1cc(C(=S)N2CCCCC2)cc(Br)c1O` was tested, and the inhibition was 37% (inactive). With `CCOC(=O)c1c(NC(=O)c2cc(-c3ccc(C)c(C)c3)nc3ccccc23)sc(C(N)=O)c1C` the inhibition was 5% (inactive). For `COC(=O)C1=C(C)N=c2s/c(=C\c3ccccc3Cl)c(=O)n2C1c1ccccc1Cl` (centres undefined), the inhibition was 20% (inactive). In the case of `CC(=O)Nc1nc(-c2ccccc2)nc(C)c1C(C)=O`, the inhibition is reported as 6% (inactive). `Cc1cc(/C=N/O)c(C)n1-c1ccc(N(C)C)cc1` was tested, and the inhibition was 11% (inactive). With `CCCc1cc2c(-c3ccccc3)cc(=O)oc2cc1OCc1ccc(C(=O)O)o1` the inhibition was 59% (active). `CCOc1ccccc1NC(=O)CSCc1ccccc1Cl` was tested, and the inhibition was 51% (active). `Cc1sc(NC(=O)c2ccco2)c(C#N)c1C` was tested, and the inhibition was 7% (inactive). For `CCc1ccccc1N1C(=O)NC(=O)/C(=C\c2ccc(N3CCCCC3)o2)C1=O`, the inhibition was 9% (inactive). In the case of `O=C(Nc1ccc(S(=O)(=O)N2CCCCCC2)cc1)c1cccc([N+](=O)[O-])c1`, the inhibition is reported as 9% (inactive). With `Cc1oc2ccc(OCc3ccc([N+](=O)[O-])cc3)cc2c1C(=O)OC(C)C` the inhibition was 13% (inactive). For `O=C(c1c(Cl)cccc1Cl)N1CCN(c2ccc(Cl)cc2)CC1`, the inhibition was 9% (inactive). For `CCOc1cc(C(=O)NCc2ccccc2OC)cc(OCC)c1OCC`, the inhibition was 2% (inactive). With `Cc1cc(C)c2c(=O)[nH]c(SCC(=O)c3ccc(F)cc3)nc2n1` the inhibition was 11% (inactive). With `O=[N+]([O-])c1ccccc1C=Nc1cccc2ccccc12` the inhibition was 6% (inactive). `CCOC(=O)C1=C(O)/C(=C/c2ccc(O)c(OCC)c2)SC1=Nc1ccccc1` was tested, and the inhibition was 20% (inactive). In the case of `COc1ccc(Br)cc1CNC12CC3CC(CC(C3)C1)C2`, the inhibition is reported as 6% (inactive). `Cc1ccc(C(=O)NNC(=S)NC(C)(C)C)cc1` was tested, and the inhibition was 6% (inactive). `O=C(CSc1nc2ccc(N3C(=O)c4ccccc4C3=O)cc2s1)c1ccc(F)cc1` was tested, and the inhibition was 43% (inactive). `Cc1nc2ccccn2c1-c1csc(Nc2ccc([N+](=O)[O-])cc2)n1` was tested, and the inhibition was 14% (inactive). With `Cc1cc(/C=N/NC(N)=O)c(C)n1-c1cccc(Cl)c1` the inhibition was 24% (inactive). `Cc1ccc(OC(=O)Cn2c(=O)sc3cccc(Cl)c32)cc1C` was tested, and the inhibition was 12% (inactive). `NC(=O)N/N=C/c1ccccc1OS(=O)(=O)c1ccc([N+](=O)[O-])cc1` was tested, and the inhibition was 11% (inactive). In the case of `COC(=O)C1=C(C)N(c2ccccc2)C(=O)/C1=C\c1ccc(C(=O)OC)cc1`, the inhibition is reported as 15% (inactive). For `O=C1NC(=Nc2cccc(Cl)c2Cl)S/C1=C\c1ccc(F)cc1`, the inhibition was 22% (inactive). With `Cc1ccc(-c2n[nH]c(=S)n2N=Cc2ccc(O)c(O)c2)cc1` the inhibition was 60% (active). In the case of `O=C1c2ccccc2NC(c2ccccc2O)N1Cc1ccco1` (centres undefined), the inhibition is reported as 5% (inactive). In the case of `CCN1C(=O)/C(=C/c2ccc(C)o2)C(=O)NC1=S`, the inhibition is reported as 21% (inactive). In the case of `COc1ccccc1CC(=O)Nc1ccc(Br)c(C)c1`, the inhibition is reported as 59% (active). In the case of `N#Cc1c(N2CCCCC2)ncc2cc3ccccc3nc12`, the inhibition is reported as 0% (inactive). In the case of `COc1cc(Br)cc2c1OC1(C=C2)c2ccccc2-c2ccccc2N1C` (centres undefined), the inhibition is reported as 50% (active). `CSCCC(NC(=O)c1ccccc1)C(=O)OCC(=O)Nc1cc(C)on1` (centres undefined) was tested, and the inhibition was 11% (inactive). `O=C(Nc1ccc([N+](=O)[O-])cc1)c1ccc(-c2cccc(Cl)c2)o1` was tested, and the inhibition was 10% (inactive). For `CCOC(=O)c1ccc(-c2ccc(/C=N/O)o2)cc1`, the inhibition was 0% (inactive). In the case of `Cc1cc(C=C2C(=O)NC(=S)NC2=O)c(C)n1-c1ccc(Cl)c(Cl)c1`, the inhibition is reported as 55% (active). For `COc1cc(/C=C2\SC(=S)N(Nc3ccccc3)C2=O)ccc1O`, the inhibition was 37% (inactive).

Reference: PubChem BioAssay AID372 (MTDP, 2006)
